Experimental data from PubChem BioAssay (EPA / NIEHS).
Activity calls are given as the source filed them. How the source made its calls: active means hit-call score of the fitted dose curve at least 0.9, where 1 is the maximum; inactive means score below 0.9.

Test: APR_HepG2_StressKinase_24hr: Apredica 24-hour HepG2 Assay for Stress Kinase (AID 2282922)
Details: HepG2 stress kinase (phospho-c-Jun) imaging, actives raise or lower the signal
Protocol: APR_HepG2_24hr is a cell-based, multiplexed-readout assay that uses HepG2, a human liver cell line, with measurements taken at 24 hours after chemical dosing in a 384-well plate.APR_HepG2_StressKinase_24hr is one of 10 assay component(s) measured or calculated from the APR_HepG2_24hr assay. It is designed to make measurements of enzyme activity, a form of enzyme reporter, as detected with fluorescence intensity signals by HCS Fluorescent Imaging technology.Data from the assay component APR_HepG2_StressKinase_24hr was analyzed into 1 assay endpoint. This assay endpoint, APR_HepG2_StressKinase_24hr, was analyzed with bidirectional fitting relative to DMSO as the negative control and baseline of activity. Using a type of enzyme reporter, measures of protein for gain or loss-of-signal activity can be used to understand the signaling at the pathway-level as they relate to the gene . Furthermore, this assay endpoint can be referred to as a primary readout, because this assay has produced multiple assay endpoints where this one serves a signaling function. To generalize the intended target to other relatable targets, this assay endpoint is annotated to the cell cycle intended target family, where the subfamily is stress response.
Cells were treated with dimethyl sulfoxide (DMSO) as a solvent control at a final concentration of 0.5% v/v or with compounds in DMSO with a resulting final DMSO concentration of 0.5% v/v. Compound treatment was done at concentrations of 0.39, 0.78, 1.56, 3.12, 6.24, 12.5, 25, 50, 100, and 200 uM in duplicate on each plate. Cells were treated with compounds for 1, 24, or 72 hr. Carbonyl […] m-chloro-phenylhydrazone (CCCP) and taxol were used as positive controls for mitochondrial function and cytoskeletal stability, respectively; DMSO served as the negative control for this experiment. Cells were fixed by the direct addition of 50 uL formaldehyde in Hank's Balanced Salt Solution (HBSS) to a final concentration of 3.7%. After incubation in the fixation medium for 30 min at room temperature (293-298 K), cells were rinsed twice with HBSS and treated with cell permeabilization buffer (16 uL of 0.5% Triton X-100) for 10 min at room temperature (293-298 K) before labeling. For mitochondrial membrane potential and mitochondrial measurements, pre-fixed cells were incubated with 50 uL of MitoTracker Red CMXRos (Invitrogen) at a concentration of 250 nM for 30 min before fixation. In the remaining cases, post-fixed cells were labeled by incubation with a multiplexed mixture of primary antibodies in HBSS for 60 min at room temperature (293-298 K) to detect immunoreactivity of c-Jun (1:500), phospho-histone H3 (1:100), phospho-histone H2A.x (1:200), p53 (1:400), alpha-tubulin (1:200) and Hoechst 33342 (2 ug/mL). Cells were labeled for multiplexed imaging on two separate plates: a) Hoechst 33342, MitoTracker Red, phospho-histone H3, and alpha-tubulin, and b) Hoechst 33342, phospho-histone H2A.x, and c-Jun. A final rinse with HBSS (50 uL) was performed before analysis. The primary and secondary antibodies for the proteins were phospho-histone H3 (rabbit anti-phospho-histone H3 and FITC-donkey anti-rabbit IgG), phospho-histone H2A.x (mouse anti-phospho-histone H2A.x and FITC-donkey anti-mouse IgG), c-Jun (rabbit anti-phospho-c-Jun and Cy3-donkey anti-rabbit IgG), p53 (sheep anti-p53 and Cy5-donkey anti-sheep IgG), alpha-tubulin (mouse anti-alpha-tubulin and Cy5-donkey anti-mouse IgG). These antibodies are available as the CellCiphr HepG2 assay kit (Millipore).Digital images of each well were captured using a Cellomics ArrayScan VTI (Thermo Scientific Cellomics) (0.8 NA objective, 0.63x optical coupler, and XF-93 filter set) at 20x magnification. The images were acquired using the autofocus feature of the ArrayScan instrument, which entails the following steps. First, the camera focuses on channel 1 (Hoechst 33342), where nuclei are identified. Second, a Z offset of 1 um is used for capturing mitochondria (MitoTracker Red). […]

With `CN(C)[C@@H]1C(=O)C(C(N)=O)=C(O)[C@@]2(O)C(=O)C3=C(O)c4c(O)cccc4[C@@](C)(O)[C@H]3[C@H](O)[C@@H]12` as the molecule, how does the outcome read?
Its outcome is “inactive”.

For `CNC(=O)Oc1cccc2c1OC(C)(C)O2`, which outcome is on record?
Its outcome is “inactive”.

With `CC1(C(=O)Nc2ccc(O)c(Cl)c2Cl)CCCCC1` as the molecule, how does the outcome read?
Its outcome is “inactive”.

For `O=C(O)c1cc(Oc2ccc(C(F)(F)F)cc2Cl)ccc1[N+](=O)[O-]`, which outcome is on record?
Its outcome is “inactive”.

For `COc1ccc(C(=CC(=O)N2CCOCC2)c2ccc(Cl)cc2)cc1OC`, which outcome is on record?
The outcome was “inactive”.

For `CC(C)=CC1C(C(=O)OCN2C(=O)C3=C(CCCC3)C2=O)C1(C)C` (stereo not given), which outcome is on record?
Its outcome is “inactive”.

Which outcome does the source give for `CCc1cccc(CC)c1N(COC)C(=O)CCl` here?
Its outcome is “inactive”.

With `CCOP(=O)(OCC)Oc1cc(C)nc(C(C)C)n1` as the molecule, how does the outcome read?
Its outcome is “inactive”.

Which outcome does the source give for `CCOP(=S)(OCC)Oc1ccc([N+](=O)[O-])cc1` here?
The outcome was “inactive”.

Which outcome does the source give for `N#CSCSC#N` here?
Its outcome is “inactive”.

With `CCOC(=O)COc1cc(-c2nn(C)c(OC(F)F)c2Cl)c(F)cc1Cl` as the molecule, how does the outcome read?
The outcome was “inactive”.

With `Nc1c(Cl)cc([N+](=O)[O-])cc1Cl` as the molecule, how does the outcome read?
The outcome was “inactive”.

For `COc1cc(OC)nc(Sc2cccc(Cl)c2C(=O)O)n1`, which outcome is on record?
Its outcome is “inactive”.

For `Nc1nc(N)nc(NC2CC2)n1`, which outcome is on record?
Its outcome is “inactive”.

Which outcome does the source give for `CCC(=O)Nc1ccc(Cl)c(Cl)c1` here?
The outcome was “inactive”.

Which outcome does the source give for `COP(=O)(OC)C(O)C(Cl)(Cl)Cl` (stereo not given) here?
Its outcome is “inactive”.

For `FC(F)C(F)(F)OCC(Cn1cncn1)c1ccc(Cl)cc1Cl` (stereo not given), which outcome is on record?
Its outcome is “inactive”.

With `CSc1nc(NC(C)C)nc(NC(C)C)n1` as the molecule, how does the outcome read?
Its outcome is “inactive”.

With `CCCCOC(=O)c1ccccc1C(=O)O` as the molecule, how does the outcome read?
The outcome was “inactive”.

Which outcome does the source give for `CCC(CC)Nc1c([N+](=O)[O-])cc(C)c(C)c1[N+](=O)[O-]` here?
Its outcome is “inactive”.

With `CNC(=O)ON=C(C)SC` as the molecule, how does the outcome read?
Its outcome is “inactive”.

For `CC1=NNC(=O)N(/N=C/c2cccnc2)C1`, which outcome is on record?
The outcome was “inactive”.

With `CN1COCN(Cc2cnc(Cl)s2)C1=N[N+](=O)[O-]` as the molecule, how does the outcome read?
The outcome was “inactive”.

For `CC(C)[C@H](C(=O)O[C@H](C#N)c1cccc(Oc2ccccc2)c1)c1ccc(Cl)cc1`, which outcome is on record?
Its outcome is “inactive”.

With `CCCSP(=O)(OCC)SCCC` as the molecule, how does the outcome read?
The outcome was “inactive”.

For `COP(=O)(NC(C)=O)SC` (stereo not given), which outcome is on record?
Its outcome is “inactive”.

With `CCCOc1nn(C(=O)NS(=O)(=O)c2ccccc2C(=O)OC)c(=O)n1C` as the molecule, how does the outcome read?
Its outcome is “inactive”.

Which outcome does the source give for `CC[C@H](C)[C@H]1O[C@]2(C=C[C@@H]1C)C[C@@H]1C[C@@H](C/C=C(\C)[C@@H](O[C@H]3C[C@H](OC)[C@@H](O[C@H]4C[C@H](OC)[C@@H](NC)[C@H](C)O4)[C@H](C)O3)[C@@H](C)/C=C/C=C3\CO[C@@H]4[C@H](O)C(C)=C[C@@H](C(=O)O1)[C@]34O)O2` here?
Its outcome is “inactive”.

For `CCCSP(=O)(OCC)Oc1ccc(Br)cc1Cl` (stereo not given), which outcome is on record?
Its outcome is “inactive”.

For `COc1cccc(C(=O)NN(C(=O)c2cc(C)cc(C)c2)C(C)(C)C)c1C`, which outcome is on record?
The outcome was “inactive”.

For `CCOP(=S)(OCC)Oc1ccc2c(C)c(Cl)c(=O)oc2c1`, which outcome is on record?
Its outcome is “inactive”.

For `CC(C)N(C(=O)SCC(Cl)=C(Cl)Cl)C(C)C`, which outcome is on record?
The outcome was “inactive”.

For `CC(C1CC1)C(O)(Cn1cncn1)c1ccc(Cl)cc1` (stereo not given), which outcome is on record?
Its outcome is “inactive”.

Which outcome does the source give for `CCOP(=S)(OCC)Oc1cc(C)nc(C(C)C)n1` here?
The outcome was “inactive”.

With `CCOP(=S)(OCC)SCCSCC` as the molecule, how does the outcome read?
Its outcome is “inactive”.

With `S=C1NCCN1` as the molecule, how does the outcome read?
The outcome was “inactive”.

With `CCOP(=S)(OCC)OC(Cl)C(Cl)(Cl)Cl` (stereo not given) as the molecule, how does the outcome read?
Its outcome is “inactive”.

With `C[N+]1(C)CCCCC1` as the molecule, how does the outcome read?
Its outcome is “inactive”.

With `CSC1=N[C@@](C)(c2ccccc2)C(=O)N1Nc1ccccc1` as the molecule, how does the outcome read?
The outcome was “inactive”.

Which outcome does the source give for `Cc1ccn2nc(S(=O)(=O)Nc3c(F)cccc3F)nc2n1` here?
Its outcome is “inactive”.
